Source: PubChem
An excerpt weighted towards active compounds, which were near 19% of everything screened.
HT1080NT lethal: kills 2HG-producing HT-1080-NT fibrosarcoma cells | AID 686970 | HT-1080-NT fibrosarcoma viability, CellTiter-Glo ATP luminescence, 48 h | hit rate 1.6% among 360,000 | Potency, µM (highest dose often 46.1 µM), without a hit: top-dose activity, negative = less viability, usual class: cytotoxic;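 note: NT is the 2HG producing partner of a matched IDH1 knockdown line; potency is the fitted concentration of half-maximal effect; 0% = DMSO-treated cells and -100% = media-only wells without cells; nearly all actives have a fitted effect of over 55% in size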
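A 48-hour cytotoxicity screen used HT-1080-NT cells plated 2 hours before compound delivery. ATP-based CellTiter-Glo luminescence measured viability, normalized to DMSO and no-cell controls.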
HT1080 IDH1KD tx: toxicity to HT-1080 IDH1 knockdown cells (counter line). HT-1080 IDH1 knockdown viability, ATP luminescence, 48 h. Potency, µM (titrated, usually from 46.1 µM), inactives show at the top dose activity, negative = toxicity, usual class: cytotoxic. hit rate 2% among 360,000. AID 686971;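 note: potency is the fitted concentration of half-maximal effect; 0% = DMSO wells and -100% = cell-free medium wells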
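Using the IDH1-knockdown HT-1080 line run in the same batch and compound series as the NT line, viability after 48 h at 37 °C was determined by CellTiter-Glo luminescence and expressed as % activity.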
DT40 TDP1 no CPT: qHTS for Inhibitors of human tyrosyl-DNA phosphodiesterase 1 (TDP1): qHTS in cells in absence of CPT; DT40 Tdp1-/- hTDP1 cells, no CPT, ATP luminescence, 48 h; Potency, µM (titrated, usually from 46.2 µM), inactives show at the top dose activity change, negative = growth inhibition, most hits filed as inhibitors; hit rate 15% among 420,000; AID 686978, 2013; note: potency is the fitted concentration of half-maximal effect; nearly all actives have a fitted effect of over 55% in size
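Readout: luminescence from CellTiter-Glo after 30 min in the dark at RT. Cells: DT40 Tdp1-/- with stable hTDP1, 400/well. Exposure: compounds alone, ≥48 hr, 37 °C.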
IL1B secr inh: inhibitors of inflammasome signaling (IL-1 beta secretion) | activity change, % at 57.5 µM | hit rate 4.7% among 360,000 | THP-1 LPS/ATP IL-1B secretion, AlphaLISA, 16 h; active compounds read low; in the data active = activity change below about -50%; inconclusive = mostly about -30% to -49%
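THP-1 cells pretreated 1 hr with compounds (up to 57.5 uM final), then stimulated with LPS (250 ng/mL final) plus ATP (1.25 mM final); secreted IL-1B measured by AlphaLISA after 16 hr, decreased signal indicating inhibition.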
DT40 TDP1 CPT: DT40-hTDP1 cell growth loss with CPT. chicken DT40 Tdp1-/-;hTDP1 cells + 20 nM CPT, ATP luminescence, 48 h. Potency, µM (titrated, usually from 46.2 µM), without a hit: top-dose activity change, negative = growth inhibition, usual class: inhibitors. hit rate 12% among 420,000; note: potency is the fitted concentration of half-maximal effect; nearly all actives have a fitted effect of over 55% in size
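Cell growth measured by CellTiter-Glo luminescence after a minimum 48 h, 37 C compound exposure with 20 nM CPT in Tdp1-knockout DT40 cells stably expressing hTDP1, seeded 400/well; qHTS titration format.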
* hit, by the source's call; i = inactive; ? = inconclusive; . = no result shown. Unless noted, calls come from the whole dose curve; as a rule, active = well fitted curve in the direction sought with a large enough effect; inconclusive = small, poorly fitted or top-dose-only effect, or another doubt; inactive = no such curve, though single readings can be large; an effect the other way counts as inactive or inconclusive. Unless noted, % is set by controls: 0 for no effect and ±100 for the full control effect.

SMILES | HT1080NT lethal | HT1080 IDH1KD tx | DT40 TDP1 no CPT | IL1B secr inh | DT40 TDP1 CPT
COCCCn1c(=O)c2sccc2n2c(CCCC(=O)Nc3cccc(OC)c3)nnc12 | . | . | ? | . | -28%
COc1ccc(-c2cc(C(=O)OCC(=O)NC3CC3)c3ccccc3n2)cc1 | 2% | -2% | ? | 26 | ?
C/C(=N\NC(=O)C1(C)CC1(Br)Br)c1ccc([N+](=O)[O-])cc1 (stereo unspecified) | 1% | 0% | ? | 0 | 16%
C=CCOc1c(Cl)cc(CNCCCN2CCOCC2)cc1OC | ? | -6% | -77% | 4 | 23µM*
O=C(NCC1CCCN1S(=O)(=O)c1cccs1)c1cccc(F)c1 (stereo unspecified) | -1% | -3% | 18µM* | 3 | 16µM*
CCOc1ccc2nc(NC(=O)C3(C)CC3(Br)Br)sc2c1 (stereo unspecified) | 1% | -15% | 23µM* | -16 | 16µM*
CC(=O)N1CCCc2cc(S(=O)(=O)N3CCCC(C(=O)NC(C)C)C3)ccc21 (stereo unspecified) | . | . | ? | . | -24%
Cc1cc(O)c(CN2CCN(c3ccccc3)CC2)c2oc(=O)cc(C)c12 | . | . | -9% | . | 16%
COc1ccc(CC(=O)N/N=C(\C)CC(=O)Nc2ccc3c(c2)OCCO3)cc1OC | 10% | 2% | 6% | 32 | 8%
COc1ccc(CCNS(=O)(=O)c2cc3c4c(c2)CCN4C(=O)CC3)cc1 | 5% | 0% | ? | 8 | 3%
COC(=O)c1ccc2nc(-c3ccc(C)cc3)c(Cc3ccsc3)n2c1 | 1% | -6% | 21µM* | 46 | 18µM*
Cc1ccc(OCC(O)CN2CCN(Cc3ccc4c(c3)OCO4)CC2)cc1C (stereo unspecified) | -5% | 0% | ? | 14 | -10%
CCOC(=O)c1c(CSC(=N)N)n(-c2ccccc2)c2cc(Br)c(OC(C)=O)cc12 | ? | ? | 18µM* | . | ?
Cc1ccnc(NC(=O)c2ccccc2NC(=O)C(C)(C)C)c1 | ? | ? | 16µM* | 49 | 18µM*
Cc1oc2ccc(NS(=O)(=O)c3ccc(C(C)(C)C)cc3)cc2c1C(=O)Nc1ccccc1 | -16% | -25% | 18µM* | ? | ?
COc1ccc(SCCc2ccncc2)cc1 | -5% | -2% | 4% | -4 | 1%
Cc1nnc(N/N=C/c2ccccc2O)n1N | -2% | ? | 4% | 0 | -17%
N#Cc1ccc(-c2nc3ccc(Br)cn3c2Cc2ccsc2)cc1 | -1% | 7% | -99% | -19 | -100%
O=C(O)c1cccc2cccnc12 | 19% | 19% | -14% | 0 | 2%
Cc1nn(C)c(C)c1Nc1ccc(N2C(=O)C3C4C=CC(C4)C3C2=O)cc1[N+](=O)[O-] (stereo unspecified) | 17% | -1% | 23µM* | 44 | ?
CCOc1cc(CNCCCN2CCOCC2)cc(Br)c1OCC(=O)Nc1cccc(C(F)(F)F)c1 | ? | ? | 4.1µM* | -22 | 5.2µM*
COc1cc(C(=O)Nc2ccccc2C(=O)Nc2ccccn2)cc(OC)c1OC | 2% | -1% | 3.3µM* | 30 | 4.6µM*
COCCn1c(SCC(=O)N2CCc3ccccc3C2)nc2ccccc2c1=O | -2% | 8% | ? | -2 | 21µM*
O=C(CNC(=O)c1ccccc1)OCc1cc(=O)n2nc(C3CC3)sc2n1 | . | . | -2% | . | 7%
COC(=O)[C@]12CCCCC=C1N(CCC1=CCCCC1)C(=O)[C@H](CC(=O)NCc1cccc(C(F)(F)F)c1)C2 | ? | ? | 23µM* | ? | ?
SMILES | HT1080NT lethal | HT1080 IDH1KD tx | DT40 TDP1 no CPT | IL1B secr inh | DT40 TDP1 CPT
Cc1cccc(C)c1-n1nnnc1C1c2ccccc2C(=O)N1CCc1ccccc1F (stereo unspecified) | 12% | 1% | 16µM* | 7 | ?
Cc1occc1C(=O)N/N=C/c1ccc2c(c1)OCO2 | 9.2µM* | 8.2µM* | ? | -10 | ?
CCOc1ccc(NC(=O)c2nc(S(=O)(=O)Cc3ccccc3F)ncc2Cl)cc1 | . | . | 0.33µM* | . | 0.37µM*
CC(=O)c1cnn(-c2ccc(Cl)c(Cl)c2Cl)c1C | 24% | -6% | ? | 21 | -14%
COc1cccc(C(C)(O)c2nc(-c3cnc4ccccc4c3)cs2)c1 (stereo unspecified) | -20% | ? | 18µM* | 23 | 16µM*
CCOc1ccccc1Nc1sc(C(=O)c2ccccc2)c(N)c1S(=O)(=O)c1ccc(C)cc1 | . | . | 5.8µM* | . | ?
Cc1[nH]c2ccccc2c1C(=O)COC(=O)CCS(=O)(=O)c1ccccc1Cl | 6% | 7% | ? | -9 | ?
CN(CC(=O)NCC1CCCCC1)CC(=O)Nc1ccc(F)cc1 | -12% | -2% | -29% | -2 | -5%
CCOC(=O)c1c(CN2CCN(C)CC2)n(-c2ccccc2)c2cc(Br)c(O)cc12 | -5% | -3% | 23µM* | -12 | ?
CN(C)c1ccc(C(=O)/C=C/c2ccccc2)cc1 | -3% | ? | ? | -102* | 21µM*
COc1ccc(Cl)cc1NC(=O)Cn1c(=O)c(-c2ccccc2NC(C)=O)nc2ccccc21 | . | . | 15µM* | . | 13µM*
Cc1ccc(S(=O)(=O)CC(=O)Nc2nnc(C(C)(C)C)s2)cc1 | 3% | 2% | 0% | 11 | 7%
O=C(NCc1ccco1)C(=O)NCC1OCCN1S(=O)(=O)c1cc(F)ccc1F (stereo unspecified) | ? | 9% | ? | 1 | 2%
OC(CCCN1CCCCC1)(c1ccccc1)c1ccc(C(F)(F)F)cc1 (stereo unspecified) | ? | ? | 18µM* | -22 | ?
COc1ccc(NC(=O)CCCc2nnc3n(CCC(C)C)c(=O)c4sccc4n23)cc1Cl | . | . | 21µM* | . | ?
CC1(C)CC(=O)c2cc(OCC(=O)NCCCN3CCN(c4ccc(F)cc4)CC3)ccc2O1 | ? | ? | ? | ? | 11µM*
COc1ccc(C(CNC(=O)c2c(C)nn(Cc3ccc(C)cc3)c2Cl)N2CCOCC2)cc1 (stereo unspecified) | -4% | -5% | 23µM* | -82* | ?
Cc1ccc(N2CCN(S(=O)(=O)c3ccc(F)c(C)c3)CC2)c(C)c1 | -12% | -25% | ? | 22 | ?
COc1ccc(-c2nc(C)c(C(C)=O)n2O)cc1 | -14% | -17% | ? | ? | -23%
C#CCOC(=O)Nc1cccn(Cc2c(Cl)cccc2Cl)c1=O | ? | ? | 10µM* | ? | 21µM*
COc1cccc(/C=C/C(=O)OCC(=O)NCCC2=CCCCC2)c1 | 3% | -4% | 23µM* | 20 | ?
CC(O)(CS(=O)(=O)Cc1ccc(Cl)cc1)C(=O)Nc1cccc(C(F)(F)F)c1 (stereo unspecified) | ? | 13µM* | ? | 5 | -29%
